From PubChem
Compounds with a hit are over-represented: about 3.5% of the library has one in this group of screens.
Platelet DG rel: inhibitors of platelet dense granule secretion, primary screen, cell-based, MLPCN, human platelets. human platelet-rich plasma, SFLLRN dense granule ATP release, luminescence. 300,000 compounds, 0.22% hits. AID 1663, 2009. inhibition, %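 (compounds screened at 7.5 µM in platelet-rich plasma)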;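 active means mean replicate score, as percent of positive control, at or above 50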
TWEAK Fn14 block: inhibitors of TWEAK-Fn14 signaling, primary screen, luciferase reporter cells, uHTS. AID 1159606, 2016. TWEAK-stimulated Fn14 reporter cells, luciferase luminescence, 8 h. inhibition, % at 10 µM. 360,000 compounds, 2% hits; in the data active means inhibition above about 50%
HSP90 refold inh: HSP90 inhibitors, primary screen, cell lysate, luminescence. Heat shock protein HSP 90 (rabbit reticulocyte lysate; luciferase refolding). Rabbit reticulocyte lysate, luciferase refolding luminescence, 3 h. inhibition, % at 5.6 µM. 290,000 compounds, 0.91% hits;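 active means inhibition above the screen-wide mean plus 3 SD, computed separately per campaign, cut at about 16% in these data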;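 further: 0% = DMSO wells and 100% = 60 µM geldanamycin wells; inhibitors lower the luminescence because luciferase stays unfolded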
TROY signal inh: inhibitors of TROY-driven NF-kB signaling, primary screen, Q293 LMP1-TROYcd cells, NF-kB luciferase, uHTS | 360,000 compounds, 0.98% hits | Q293 LMP1-TROYcd NF-kB luciferase reporter, 4 h | inhibition, % at 10 µM | AID 1347056, 2019;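 active means compounds whose plate-normalised and pattern-corrected inhibition of the luciferase reporter signal at the single screening dose is 50% or more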
C8 TRAIL sens: viability loss with TRAIL in NB7+C8 cells, primary screen, TRAIL sensitizer project, cell-based, ATPlite luminescence; 360,000 compounds, 1% hits; inhibition (viability loss, TRAIL sensitization), % at 10 µM;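 active means compounds causing at least 50% loss of cell viability in the single-dose screen, relative to plate controls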
PPC-1+TRAIL kill: compounds killing PPC-1 cancer cells with TRAIL present, primary screen, TRAIL potentiator project, ATPLite luminescence, uHTS | PPC-1 cells + TRAIL, ATPLite viability luminescence | cell killing (% activity), % at 4 µM or 5 µM | 220,000 compounds, 0.41% hits | AID 1443, 2008;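 active means cell killing above 50% in the first pass at 4 µM, then a duplicate retest at 5 µM averaging 50% or more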;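 further: plate controls were cells with TRAIL plus DMSO for no effect and medium-only wells lacking cells for full effect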
Starred values were filed as active, the others as inactive; / = not tested or not shown.

SMILES	Platelet DG rel	TWEAK Fn14 block	HSP90 refold inh	TROY signal inh	C8 TRAIL sens	PPC-1+TRAIL kill
CC1CCC2(CC1)NC(=O)N(CC(=O)NCc1ccc3c(c1)OCO3)C2=O (centres undefined)	-4.3	-5.8	1.8	8.6	1.8	11.3
COc1ccc(N(Cc2cc3ccc(C)cc3[nH]c2=O)C(=O)c2ccco2)cc1	-0.8	2.0	-4.5	1.9	-8.8	-7.9
O=C1c2ccccc2C(=O)N1OS(=O)(=O)c1ccc(F)cc1	59.8*	-22.8	-3.4	-9.0	2.8	/
Cc1nnc(NC(=O)c2ccc(N3CCCC3=O)cc2)s1	/	0.2	/	-10.7	20.3	/
Cc1cc(C)cc(C(=O)Nc2nc3ccccc3[nH]2)c1	-3.5	-12.5	-1.7	-33.4	50.4*	/
COc1ccc(CCNC(=O)CCCn2nc(C)c([N+](=O)[O-])c2C)cc1OC	3.7	17.3	2.1	-18.3	-16.5	21.7
CCN1CCN(Cc2ccc(NC(=O)c3cc(NC(=O)c4ccno4)cc(OC)c3)cc2C(F)(F)F)CC1	-7.0	7.2	/	-10.3	10.8	8.9
Cc1ccc(Cn2ncc3c(N4CCN(Cc5ccc(Cl)cc5)CC4)ncnc32)cc1	2.6	56.1*	-1.0	25.6	31.8	-4.4
O=C(c1ccccc1)c1coc2c1C(=O)c1ccccc1C2=O	-0.1	68.1*	6.6	33.4	4.7	4.8
C#Cc1ccc([C@@H]2C=C(C(=O)Nc3ccccc3)O[C@H](OCC)[C@H]2CCCO)cc1	1.3	-1.9	-3.0	-0.3	79.5*	20.7
COc1ccc(N(C(=O)CCl)C(C(=O)NCCc2ccccc2)c2cccs2)cc1 (centres undefined)	2.7	60.4*	5.7	-17.4	97.5*	47.3
Fc1ccccc1CNc1ncnc2sccc12	-5.3	39.9	-2.3	21.5	22.7	/
O=C(O)c1ccccc1-c1ccc(/C=c2\sc3nc4cc(Br)cnc4n3c2=O)o1	4.6	75.4*	-0.3	19.4	-3.4	13.7
CC1CCN(C(=O)c2ccc(S(=O)(=O)Cc3ccccc3F)c([N+](=O)[O-])c2)CC1	-12.7	63.4*	-3.0	15.8	6.6	6.2
O=C(CCCl)N1CCN(c2nc(-c3ccccc3)cs2)CC1	0.3	-17.3	-3.4	-47.6	1.0	/
COc1cccc(C(=O)NCC(=O)OCC(=O)Nc2ncc(Cl)cc2Cl)c1	-8.4	87.9*	4.7	-9.3	-3.7	3.1
CN(C)/C=C1\Oc2ccc3ccccc3c2C1=O	4.4	13.9	1.9	17.8	2.5	-1.5
O=[N+]([O-])c1ccccc1N/N=C/c1ccccc1	-9.6	15.2	-2.1	-29.0	-16.5	/
CN(C)c1ccc(CNc2ccc3c(c2)ncn3C(C)(C)C)cc1	7.5	58.4*	4.2	86.6*	6.5	/
Cc1c(C(=O)NCc2ccc(C(F)(F)F)cc2)sc(=O)n1Cc1ccc(S(=O)(=O)N(C)C)cc1	/	56.8*	/	32.1	8.9	/
C/C(=N\NC(=S)NC1CCCCC1)c1ccc(Cl)c(Cl)c1	-15.5	61.9*	2.9	40.9	-5.9	14.4
O=C(COC(=O)/C=C/c1cn(-c2ccccc2)nc1-c1ccc2c(c1)OCCO2)NC1CCS(=O)(=O)C1 (centres undefined)	52.5*	34.3	7.8	-5.8	17.6	11.2
CC(=O)c1cccc(NC(=O)c2cc(-c3ccco3)nc3ccccc23)c1	1.7	65.5*	0.1	19.4	4.3	/
C=CCn1cnc2c(nnn2Cc2ccc(F)cc2)c1=O	1.6	-3.6	0.8	-8.3	5.6	-5.3
CN(C)S(=O)(=O)c1ccc(C(=O)Nc2nnc(SCC(=O)N3CCOCC3)s2)cc1	/	2.2	/	-10.6	59.9*	/
SMILES	Platelet DG rel	TWEAK Fn14 block	HSP90 refold inh	TROY signal inh	C8 TRAIL sens	PPC-1+TRAIL kill
O=C(N/N=C\c1ccc(Oc2ccccc2)cc1)c1csnn1	17.5	15.4	3.6	-58.5	4.4	8.2
Cc1ccc(-n2c(Cl)c(Cl)nc(Cl)c2=O)cc1	/	101.7*	-4.6	63.3*	-7.9	-9.1
Clc1ccc(-c2nc(/C=N/N3CCOCC3)c3ccccn23)cc1	3.5	11.9	5.3	-34.3	-9.2	6.2
COCC1CCN(C(=O)c2cc(COc3ccc(F)cc3Cl)on2)C1 (centres undefined)	/	94.0*	/	-46.7	-2.7	/
CCc1ccc(S(=O)(=O)Nc2ccc(O)c3ccccc23)cc1	1.0	94.1*	7.3	-10.6	16.6	/
Nc1c(C(=O)CSc2nccn2-c2ccc(Cl)cc2)c(=O)[nH]c(=O)n1C1CC1	/	-7.5	/	3.2	2.9	/
CC(=O)Nc1ccc(SCC(=O)c2cc(C)n(-c3ccccc3F)c2C)cc1	-18.1	86.7*	0.7	66.1*	19.1	42.7
CC(O)c1nc2ccccc2n1C(C)c1ccccc1 (centres undefined)	-3.7	-1.4	3.5	-5.9	-5.3	/
C[C@H]1CN([C@@H](C)CO)C(=O)Cc2cc(NS(C)(=O)=O)ccc2O[C@@H]1CN(C)Cc1ccc(Cl)c(Cl)c1	/	-36.0	/	4.1	3.5	/
Oc1ccc(C[C@H]2CNC(=S)N2CC2CCCN2C[C@H](Cc2ccccc2)N2C[C@H](Cc3ccc(O)cc3)N(CC3CCCCCC3)C2=S)cc1 (some centres undefined)	/	41.1	/	-1.2	14.2	/
CCCCCC[n+]1ccccc1/C=C/c1ccc(N(C)C)cc1	/	50.2*	/	56.0*	45.8	/
CCOc1ccc(CNC(=O)C2CCCN(S(C)(=O)=O)C2)cc1OC (centres undefined)	-5.8	92.3*	-0.6	-13.7	3.4	21.2
Cc1ccc(NC(=S)NC(=O)C2CCCC2)cc1C	2.7	8.9	-4.2	-51.5	-14.9	/
Cc1ccc(-c2nnc(NCc3nc4ccccc4[nH]3)c3ccccc23)cc1S(=O)(=O)N(C)C	1.0	55.4*	-0.9	51.6*	21.7	-22.3
CC1CN(S(=O)(=O)c2ccc(NC(=O)c3cc(-c4ccccc4O)n[nH]3)cc2)CC(C)O1 (centres undefined)	-1.8	37.5	8.9	62.1*	33.9	-1.2
COC(=O)CSc1nnc(-c2sc3ccccc3c2Cl)o1	5.2	63.6*	6.0	34.9	14.4	11.6
O=C1N(Cc2cccc(Cl)c2)C[C@@H]2C[C@@H](c3ccc4nonc4c3)N3CCC[C@@]123	-3.8	3.5	3.0	-3.4	26.2	11.2
O=S(=O)(c1ccc(F)cc1)c1snnc1-c1ccccc1	-5.6	63.5*	6.2	27.2	-22.7	19.9
Cc1ccc(-c2cc(C(=O)N3CCN(c4ncccn4)CC3)c3ccccc3n2)cc1	0.9	39.2	0.3	-5.6	66.8*	43.6
CC(C(=O)NN=C(c1ccccc1)c1ccccc1)N1CCOCC1 (centres undefined)	-13.6	3.1	-0.5	-8.4	-3.3	7.3
